The source of these data is PubChem BioAssay (EPA / NIEHS).

Read-out in test [1]: Interleukin-1 alpha (IL1a), IL1A (gene 3552)
Put plainly: BSK_KF3CT_IL1a: BioMAP Diversity Plus: KF3CT Assay for Interleukin-1 alpha (IL1a) Biomarker Activity (AID 2283070). The settings on record: primary human keratinocytes with fibroblasts; actives raise or lower the signal. In outline: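 Human keratinocyte plus foreskin fibroblast primary co-culture, sampled 24 h after chemical dosing. IL-1a measured by ELISA; responses fitted bidirectionally against DMSO baseline (negative control), so gain or loss of signal both count.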

Read-out in test [2]: TIMP metallopeptidase inhibitor 2 (TIMP2), TIMP2 (gene 7077)
In words: BSK_KF3CT_TIMP2: BioMAP Diversity Plus: KF3CT Assay for TIMP metallopeptidase inhibitor 2 (TIMP2) Biomarker Activity (AID 2283071). The settings on record: primary human keratinocytes with fibroblasts; actives raise or lower the signal. In a few lines:
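Cells: human keratinocytes co-cultured with foreskin fibroblasts. Treat with chemical, 24 h. Measure TIMP-2 by ELISA; fit curves bidirectionally vs DMSO baseline.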

Read-out in test [3]: C-C motif chemokine 2 (Homo sapiens) (UniProt P13500)
In words: BSK_KF3CT_MCP1: BioMAP Diversity Plus: KF3CT Assay for Monocyte Chemoattractant Protein 1 (MCP1/CCL2) Biomarker Activity (AID 2283073). The settings on record: primary human keratinocytes with fibroblasts; actives raise or lower the signal. In outline: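 ELISA read-out of MCP-1, 24 h post-dose, in primary human skin keratinocytes co-cultured with fibroblasts. Parallel SRB staining monitors cytotoxicity; changes fitted both directions relative to DMSO.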

Read-out in test [4]: Matrix Metallopeptidase 9 (MMP9), MMP9 (gene 4318)
Put plainly: BSK_KF3CT_MMP9: BioMAP Diversity Plus: KF3CT Assay for Matrix Metallopeptidase 9 (MMP9) Biomarker Activity (AID 2283074). The settings on record: primary human keratinocytes with fibroblasts; actives raise or lower the signal. In a few lines:
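Keratinocyte plus foreskin fibroblast human primary skin co-culture was dosed with chemical and MMP-9 was quantified by ELISA 24 h later. Bidirectional curve fitting used DMSO as negative control and activity baseline.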

Read-out in test [5]: CD40, CD40 (gene 958)
Put plainly: BSK_LPS_CD40: BioMAP Diversity Plus: LPS Assay for CD40 Biomarker Activity (AID 2283076). The settings on record: primary human HUVEC with PBMC; actives raise or lower the signal. In outline:
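In the LPS system of human endothelial cells with peripheral blood mononuclear cells, CD40 levels were read by ELISA 24 h post-treatment. Signal changes in either direction were fitted against the DMSO baseline, with parallel SRB protein staining.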

Read-out in test [6]: E-selectin (Homo sapiens) (UniProt P16581)
Put plainly: BSK_LPS_Eselectin: BioMAP Diversity Plus: LPS Assay for Eselectin Biomarker Activity (AID 2283077). The note with it: primary human HUVEC with PBMC; actives raise or lower the signal. In outline: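 E-selectin ELISA on LPS-stimulated endothelial cell/PBMC co-cultures, read 24 h post-treatment; gains and losses fitted against DMSO. Parallel SRB staining (0.1% SRB after 10% TCA fixation, 560 nm) flags overt cytotoxicity.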

Read-out in test [7]: Interleukin-8 (IL8), CXCL8 (gene 3576)
Put plainly: BSK_LPS_IL8: BioMAP Diversity Plus: LPS Assay for Interleukin-8 (IL8) Biomarker Activity (AID 2283078). The settings on record: primary human HUVEC with PBMC; actives raise or lower the signal. In a few lines: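 ELISA read-out of IL-8 after 24 h chemical treatment of LPS-activated endothelial/PBMC human primary co-cultures. Changes either up or down relative to DMSO; overt cytotoxicity checked by sulforhodamine B staining in parallel wells.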

Test [8] in a line: BSK_LPS_SRB: Viability Assessment in the BioMAP Diversity Plus: LPS Assay (AID 2283079).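 Further: total protein by sulforhodamine B absorbance as a cytotoxicity measure; measured one day after compound addition.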 The settings on record: primary human HUVEC with PBMC. In a few lines:
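SRB viability endpoint: cells fixed with 10% TCA, stained with 0.1% SRB, read at 560 nm, 24 h post-dose. HUVEC/PBMC co-culture; signal change in either direction scored relative to DMSO.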

Read-out in test [9]: Interleukin-1 alpha (IL1a), IL1A (gene 3552)
In words: BSK_LPS_IL1a: BioMAP Diversity Plus: LPS Assay for Interleukin-1 alpha (IL1a) Biomarker Activity (AID 2283080). The settings on record: primary human HUVEC with PBMC; actives raise or lower the signal. In outline: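 Readout is IL-1a level by ELISA, 24 h post-dose, fitted as gain or loss relative to DMSO. System: LPS-activated human primary co-culture of vascular endothelium and peripheral blood mononuclear cells, with parallel SRB total-protein cytotoxicity.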

Test [10] in a line: BSK_LPS_PGE2: BioMAP Diversity Plus: LPS Assay for Prostaglandin E2 (PGE2) Biomarker Activity (AID 2283082).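 On AC50: secreted prostaglandin E2 measured by ELISA in LPS-stimulated co-culture.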 The settings on record: primary human HUVEC with PBMC; actives raise or lower the signal. In a few lines: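 LPS-activated HUVEC/PBMC co-culture; cmpd dosed, 24 h; PGE2 by ELISA; bidirectional fit vs DMSO; SRB (0.1%, TCA-fixed, 560 nm) in parallel plates for overt cytotox.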

Read-out in test [11]: Macrophage colony-stimulating factor (MCSF), CSF1 (gene 1435)
Put plainly: BSK_LPS_MCSF: BioMAP Diversity Plus: LPS Assay for Macrophage colony-stimulating factor (MCSF) Biomarker Activity (AID 2283083). The settings on record: primary human HUVEC with PBMC; actives raise or lower the signal. In a few lines: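 Bidirectional fitting against DMSO was applied to M-CSF levels read by ELISA at 24 h post-dose. The system pairs human umbilical vein endothelium with peripheral blood mononuclear cells; parallel SRB staining tracked cytotoxicity.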

Read-out in test [12]: Tissue Factor, F3 (gene 2152)
In words: BSK_LPS_TissueFactor: BioMAP Diversity Plus: LPS Assay for Tissue Factor Biomarker Activity (AID 2283084). The note with it: primary human HUVEC with PBMC; actives raise or lower the signal. In a few lines: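 Compound was added to an endothelial cell/PBMC co-culture, and after 24 h tissue factor (CD142) was read by ELISA. Gain or loss of signal was fitted against a DMSO baseline, and parallel SRB staining (560 nm) tracked overt cytotoxicity.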

Read-out in test [13]: Tumor necrosis factor (Homo sapiens) (UniProt P01375)
In words: BSK_LPS_TNFa: BioMAP Diversity Plus: LPS Assay for Tumour Necrosis Factor alpha (TNFa) Biomarker Activity (AID 2283085). The settings on record: primary human HUVEC with PBMC; actives raise or lower the signal. In outline: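 Read-out is ELISA of TNFa in primary human endothelial cell–PBMC co-cultures at 24 h after compound. Activity in either direction was fitted against DMSO.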

Read-out in test [14]: Vascular cell adhesion molecule 1 (VCAM1), VCAM1 (gene 7412)
In words: BSK_LPS_VCAM1: BioMAP Diversity Plus: LPS Assay for Vascular cell adhesion molecule 1 (VCAM1) Biomarker Activity (AID 2283086). The note with it: primary human HUVEC with PBMC; actives raise or lower the signal. In a few lines:
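HUVEC + PBMC co-culture, LPS system; compound 24 h; VCAM-1 by ELISA; bidirectional fit vs DMSO control; parallel SRB (0.1%, TCA-fixed, 560 nm) for cytotoxicity.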

Read-out in another test: CD38, CD38 (gene 952)
Put plainly: BSK_SAg_CD38: BioMAP Diversity Plus: SAg Assay for CD38 Biomarker Activity (AID 2283087). The note with it: primary human HUVEC with PBMC; actives raise or lower the signal. In outline: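 Human HUVEC plus PBMC co-culture stimulated with superantigen; CD38 measured by ELISA 24 h after chemical dosing. Fluorescence read-out, bidirectional fit against DMSO; cytotoxicity tracked in parallel by SRB and Alamar Blue.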

Read-out in test [15]: CD40, CD40 (gene 958)
In words: BSK_SAg_CD40: BioMAP Diversity Plus: SAg Assay for CD40 Biomarker Activity (AID 2283088). The settings on record: primary human HUVEC with PBMC; actives raise or lower the signal. In outline: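 CD40 is measured by fluorescence ELISA in an endothelial/PBMC primary human co-culture at 24 h post-dose. Fitting is bidirectional, DMSO baseline. Parallel SRB staining (560 nm) flags cytotoxicity.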

Read-out in a further test: CD69, CD69 (gene 969)
In words: BSK_SAg_CD69: BioMAP Diversity Plus: SAg Assay for CD69 Biomarker Activity (AID 2283089). The settings on record: primary human HUVEC with PBMC; actives raise or lower the signal. In outline:
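ELISA, fluorescence read-out: CD69 on human umbilical vein endothelial cell + PBMC co-culture, 24 h post-dosing. Gain or loss of signal fitted bidirectionally against DMSO baseline.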

Calls of active or inactive are those of the source. How the source made its calls: active means hit-call score of the fitted dose curve at least 0.9, where 1 is the maximum; inactive means score below 0.9.

E-selectin (Homo sapiens), sequence (P16581 whole entry, looked up): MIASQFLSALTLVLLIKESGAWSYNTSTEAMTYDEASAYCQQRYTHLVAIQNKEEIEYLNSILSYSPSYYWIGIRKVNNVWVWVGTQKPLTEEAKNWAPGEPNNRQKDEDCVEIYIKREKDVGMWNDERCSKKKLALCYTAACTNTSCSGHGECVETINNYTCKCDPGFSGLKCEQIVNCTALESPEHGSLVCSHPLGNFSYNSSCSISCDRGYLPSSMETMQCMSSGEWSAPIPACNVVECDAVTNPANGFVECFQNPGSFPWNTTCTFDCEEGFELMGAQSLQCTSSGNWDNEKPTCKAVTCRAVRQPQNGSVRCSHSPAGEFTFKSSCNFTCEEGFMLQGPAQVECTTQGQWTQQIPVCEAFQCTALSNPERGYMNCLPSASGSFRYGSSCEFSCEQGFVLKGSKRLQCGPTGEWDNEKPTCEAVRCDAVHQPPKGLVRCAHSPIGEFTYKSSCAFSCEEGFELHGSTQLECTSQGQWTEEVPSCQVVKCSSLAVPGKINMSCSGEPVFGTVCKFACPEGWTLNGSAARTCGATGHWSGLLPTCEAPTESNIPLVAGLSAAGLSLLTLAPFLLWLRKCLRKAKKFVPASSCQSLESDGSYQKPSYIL
Tumor necrosis factor (Homo sapiens), sequence (P01375 whole entry, looked up): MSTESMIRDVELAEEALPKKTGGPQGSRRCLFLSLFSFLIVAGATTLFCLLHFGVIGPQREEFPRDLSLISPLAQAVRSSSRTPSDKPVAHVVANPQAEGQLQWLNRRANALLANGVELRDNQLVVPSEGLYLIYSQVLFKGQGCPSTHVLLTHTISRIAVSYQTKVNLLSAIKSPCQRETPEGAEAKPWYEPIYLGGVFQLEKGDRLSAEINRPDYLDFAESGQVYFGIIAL

As for `CCOC(=O)C1=NN(c2ccc(Cl)cc2Cl)C(C)(C(=O)OCC)C1` (stereo unspecified), the outcome in test [1] was “inactive”; in test [2], “inactive”; in test [3] it was “inactive”; in [4] it was “inactive”; with CD40, CD40 (gene 958) [5], “inactive”; in test [6], “inactive”. Also, the outcome in [7], in test [8], in [9], in test [11], in test [12] and in test [13] was inactive. In addition, the outcome in test [14] was “inactive”; in the test with CD38, CD38 (gene 952), “inactive”; with CD40, CD40 (gene 958) [15], “inactive”; with CD69, CD69 (gene 969) it was “inactive”. Moreover, the AC50 (usually the concentration at which the activity in the assay is half-maximal) in [10] is 8.97 µM (active).

Turning to `CCOC(=O)/C=C\C(=O)OCC`, the outcome in [1] was “inactive”; in [2] it was “inactive”; in test [4], “inactive”; in the test with CD40, CD40 (gene 958) [5] it was “inactive”; in [7], “inactive”; in test [8], “inactive”. For the same molecule, the outcome in test [9], in test [10], in [11], in test [12], in test [13] and in test [14] was inactive. The outcome with CD38, CD38 (gene 952) is “inactive”; with CD40, CD40 (gene 958) [15], “inactive”; with CD69, CD69 (gene 969) it was “inactive”. For the same molecule, the AC50 in test [3] is 3.97 µM (active).

For the molecule `Nc1ccc(C(=O)O)cc1`, the outcome is “inactive” in test [1]; “inactive” in test [2]; “inactive” in [3]; “inactive” in test [4]; “inactive” with CD40, CD40 (gene 958) [5]; “inactive” in [6]. Also, the result in test [7], in [8], in test [9], in test [10], in [11] and in [12] was inactive. Also, the outcome in test [13] was “inactive”; in test [14] it was “inactive”; with CD38, CD38 (gene 952) it was “inactive”; with CD40, CD40 (gene 958) [15] it was “inactive”; with CD69, CD69 (gene 969), “inactive”.

Take `CC(CCC(=O)O)(c1ccc(O)cc1)c1ccc(O)cc1`: the outcome in test [1] is “inactive”; in test [2] it was “inactive”; in test [3] it was “inactive”; in test [4], “inactive”; with CD40, CD40 (gene 958) [5] it was “inactive”; in test [6] it was “inactive”. Besides, the outcome in test [7], in test [8], in test [10], in test [11], in test [12] and in [13] was inactive. Besides, the outcome was “inactive” in test [14]; “inactive” with CD38, CD38 (gene 952); “inactive” in the test with CD40, CD40 (gene 958) [15]; “inactive” with CD69, CD69 (gene 969).
